Screening results as filed in PubChem BioAssay.
Rows were chosen to be rich in hits. Some 19% of all compounds tested hit in one or more screens of this group.
DT40 TDP1 no CPT: qHTS for Inhibitors of human tyrosyl-DNA phosphodiesterase 1 (TDP1): qHTS in cells in absence of CPT | hit rate 15% among 420,000 | Potency, µM (titrated, usually from 46.2 µM), for the others: at the top dose activity change, negative = growth inhibition, hits mostly inhibitors | DT40 Tdp1-/- hTDP1 cells, no CPT, ATP luminescence, 48 h | AID 686978, 2013; also: nearly all actives have a fitted effect of over 55% in size
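Luminescent ATP content (CellTiter-Glo) served as the growth readout. Knockout chicken DT40 cells expressing human TDP1 were exposed to compounds without camptothecin for a minimum 48 hr at 37 °C.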
TDP1 block: TDP1 (human) enzyme inhibition | Q9NUW8 | recombinant TDP1, AlphaScreen DNA substrate cleavage | Potency, µM (titrated, usually from 130 µM), without a hit: top-dose activity change, negative = inhibition, hits mostly inhibitors | hit rate 0.28% among 350,000 | AID 485290; also: nearly all actives have a fitted effect of over 40% in size
Target sequence (Q9NUW8 whole entry, looked up): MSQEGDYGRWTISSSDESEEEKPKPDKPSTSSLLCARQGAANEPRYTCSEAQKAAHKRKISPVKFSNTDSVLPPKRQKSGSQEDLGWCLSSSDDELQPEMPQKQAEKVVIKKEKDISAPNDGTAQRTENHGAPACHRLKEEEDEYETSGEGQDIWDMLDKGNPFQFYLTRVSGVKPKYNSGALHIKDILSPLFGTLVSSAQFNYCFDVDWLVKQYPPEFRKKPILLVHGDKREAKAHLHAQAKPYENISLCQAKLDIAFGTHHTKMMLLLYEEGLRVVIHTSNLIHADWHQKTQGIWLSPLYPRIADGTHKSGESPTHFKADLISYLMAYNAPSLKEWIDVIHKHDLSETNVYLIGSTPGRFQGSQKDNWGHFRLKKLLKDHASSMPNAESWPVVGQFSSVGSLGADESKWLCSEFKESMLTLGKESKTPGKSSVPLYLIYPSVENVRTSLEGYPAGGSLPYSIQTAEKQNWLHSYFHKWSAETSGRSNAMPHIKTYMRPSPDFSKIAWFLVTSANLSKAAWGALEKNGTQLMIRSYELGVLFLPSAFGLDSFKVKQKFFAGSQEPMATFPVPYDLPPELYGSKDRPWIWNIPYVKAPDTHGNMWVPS
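Tdp1 1 nM final; 15 min RT w/ cpd; substrate 15 nM, 5 min; beads 10 ug/ml, 10 min; AlphaScreen read. Neg ctrl: no enzyme.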
VP16 counter: inhibits Gal4-VP16 luciferase reporter, ROR gamma counter-screen; Potency, µM (titrated, usually from 53.6 µM), for the others: top-dose activity, negative = inhibition, actives largely listed as inhibitors; hit rate 3.5% among 310,000; AID 2546; Drosophila S2 Gal4-VP16 UAS-luciferase, luminescence, 20 h;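 also: Gal4-VP16 expression switched on by copper sulfate through the metallothionein promoter; nearly all actives have a fitted effect of over 50% in size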
RORgamma inh: blocks mouse ROR gamma transcriptional activity; Drosophila S2 Gal4-RORgamma UAS-luciferase reporter, 20 h; Potency, µM (series often up to 53.6 µM), inactives show at the highest dose activity change, negative = inhibition, usual class: inhibitors; hit rate 5.4% among 310,000; also: nearly all actives have a fitted effect of over 60% in size
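ROR gamma transcriptional activity was tracked as Gal4-UAS luciferase output in stably transfected Drosophila Schneider cells, with compound added 1 hr before 700 uM copper sulfate induction and a 20 hr ambient-temperature incubation.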
DT40 TDP1 CPT: DT40-hTDP1 cell growth loss with CPT | chicken DT40 Tdp1-/-;hTDP1 cells + 20 nM CPT, ATP luminescence, 48 h | hit rate 12% among 420,000 | Potency, µM (top dose mostly 46.2 µM), without a hit: at the top dose activity change, negative = growth inhibition, most hits filed as inhibitors | AID 686979; also: nearly all actives have a fitted effect of over 55% in size
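Cell growth measured by CellTiter-Glo luminescence after a minimum 48 h, 37 C compound exposure with 20 nM CPT in Tdp1-knockout DT40 cells stably expressing hTDP1, seeded 400/well; qHTS titration format.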
Active calls of the source: *; ? = inconclusive; · = no result given; [ ] = another dose, or the depositor's remark. Calls follow the shape of the dose curve; as a rule, active = well fitted curve in the direction sought with a large enough effect; inconclusive = small, poorly fitted or top-dose-only effect, or another doubt; inactive = no such curve, though single readings can be large; an effect the other way counts as inactive or inconclusive. % is scaled to controls: 0 for no effect and ±100 for the full control effect; potency is read from the fitted curve at half-maximal effect.

SMILES | DT40 TDP1 no CPT | TDP1 block | VP16 counter | RORgamma inh | DT40 TDP1 CPT
CCCCN(C)CCNC(=O)c1cn(C)c(=O)c2c1c1ccccc1n2C | -7% | · | -1% | 6% | -24%
Cc1ccc(C(=O)O/N=C(\N)c2ccccc2)c(Cl)c1 | ? | · | 8.9µM* | 4.5µM* | -5%
CCOCCCNc1nc2c(c(=O)n(C)c(=O)n2C)n1CCCc1ccccc1 | 21µM* | 1% | -20% | -11%[10 µM] | 16µM*
Cc1ccc2nc(-c3ccc(O)cc3)c(Nc3ccc(Cl)cc3)n2c1 | ? | 4% | · | · | ?
CCc1cccc2c(C(=O)CSc3nncn3C)c[nH]c12 | 4% | -3% | ? | ? | -4%
Cc1ccnc(SCc2ccc([N+](=O)[O-])cc2)n1 | 10% | 3% | ? | 3% | -2%
O=C(NCCCn1ccnc1)Nc1cccc2ccccc12 | 3% | 2% | -8% | -22% | 0%
CC1=NN(C(=O)c2csc(C(C)C)c2)C(O)(C(F)(F)F)C1 (stereo not given) | 1µM* | 2% | 4.5µM* | 5µM* | 0.73µM*
CCOC(=O)c1sc2nc(C)nc(SCC(=O)N(C)C3CCS(=O)(=O)C3)c2c1C (stereo not given) | 2% | 6% | -4% | 13µM* | ?
Cc1ccc(-c2nn(-c3ccccc3)cc2C(=O)NCCCN2CCOCC2)cc1 | ? | 5% | -7% | 16% | -6%
C=CCN(C(=O)CNC(=O)c1ccco1)C(C(=O)NC1CCCCC1)c1cccnc1 (stereo not given) | 12% | 6% | -1% | -19% | 2%
CCN1CCN(Cc2ccc(NC(=O)c3ccc(C)c(NC(=O)c4cccc(-c5cn[nH]c(=O)c5)c4)c3)cc2C(F)(F)F)CC1 | 16µM* | · | -2% | -10% | ?
CC(Sc1ccc(Cl)cc1)C(=O)NNC(=O)c1ccccc1O (stereo not given) | 7.3µM* | 3% | -29% | ? | 16µM*
O=C(N/N=C/c1ccco1)c1cc2ccccc2o1 | -22% | 7% | -22% | ? | -10%
Cc1ccc2c(c1)CCCN2CC(=O)Nc1cc(S(=O)(=O)N2CCCC2)ccc1Cl | 15µM* | 8% | · | · | 21µM*
Nc1c(-c2ccccc2)cnc2cc(-c3ccccc3)nn12 | -27% | 2% | ? | 2.8µM* | -30%
C=CCc1cccc(CNc2nc3ccccc3n2CC)c1O | ? | 4% | -14% | ? | ?
COc1ccc(F)cc1C(=O)C1CCCN(Cc2cn(C)c3ccccc23)C1 (stereo not given) | 13µM* | 4% | -9% | 8% | 15µM*
CNC[C@H]1Oc2c(NS(=O)(=O)c3ccccc3)cccc2C(=O)N([C@H](C)CO)C[C@@H]1C | -8% | 1% | · | · | ?
CCC(c1nc2ccccc2c(=O)n1-c1cccnc1)N1C(=O)c2ccccc2C1=O (stereo not given) | 0% | 4% | 1% | -17% | -4%
CCOC(=O)c1c(NC(=O)c2cccnc2)sc(C(C)=O)c1C | ? | -3% | -12% | 2% | ?
COC(=O)[C@@]12C[C@@H](CC(=O)NCC34CC5CC(CC(C5)C3)C4)C(=O)N(Cc3ccccc3)C1=CCC(C)(C)C2 | 21µM* | · | · | · | ?
Cc1nnc(NC(=O)CSc2cn(CCNC(=O)c3ccccc3)c3ccccc23)s1 | ? | 8% | -7% | -42% | -23%
CC1(C(=O)NCc2cccc3ccccc23)CCN1CCc1ccccc1 (stereo not given) | 18µM* | · | · | · | ?
Cc1ccc2c(c1)N(C(=O)N1CCC(C(=O)Nc3cccc(F)c3)CC1)CCO2 | 18µM* | 0% | · | · | ?
SMILES | DT40 TDP1 no CPT | TDP1 block | VP16 counter | RORgamma inh | DT40 TDP1 CPT
N#CC(c1ccccc1F)(c1ncc(C(F)(F)F)cc1Cl)N1CCOCC1 (stereo not given) | -6% | 0% | 3% | -9% | -7%
CS(=O)(=O)c1ccc(N2CCOCC2)c(S(C)(=O)=O)c1 | -1% | 7% | -7% | -6% | -2%
COCCn1nnnc1C(c1cc2cc(OC)ccc2[nH]c1=O)N1CCC(Cc2ccccc2)CC1 (stereo not given) | 23µM* | 6% | -7% | 0% | 15µM*
CC1Cc2ccccc2N1C(=O)COC(=O)C1=COCCO1 (stereo not given) | 0% | -3% | 2% | 6% | -3%
COc1ccc(C2CCCN2C(=S)Nc2ccc(C)c(C)c2)cc1OC (stereo not given) | ? | 0% | ? | 13µM* | 9%
Cc1cccc(NC(=O)c2c(C)nn(-c3ccccc3)c2Cl)c1 | -12% | -4% | 7% | 15% | 2%
CC(=O)c1sc(NC(=O)COc2ccc(Cl)cc2C)nc1C | -1% | 0% | 18% | 13% | -2%
N/C(=N\OC(=O)c1ccccc1)c1cccnc1 | 8% | 5% | 12% | 0% | -11%
COc1ccc2c(c1)CCN=C2Cc1ccc(OC)c(OC)c1 | 16µM* | 5% | 1% | ? | ?
CCOC(=O)c1c(-c2ccc(C)cc2)csc1NC1=NS(=O)(=O)c2ccccc21 | ? | -8% | -3% | -1% | ?
CCOC(=O)c1c(CN2CCN(CCO)CC2)n(-c2ccccc2)c2cc(Br)c(O)cc12 | 18µM* | 7% | -11% | -9% | ?
C=CCC[C@@H](Cc1ccc(F)cc1)C(=O)OC[C@@H]1CCCN1C(=O)[C@@H](CC=C)CC(=O)N[C@@H](CO)Cc1ccccc1 | 16µM* | 1% | · | · | 15µM*
Cc1ccc(C2Nc3ccccc3C(=O)N2CCCN2CCOCC2)cc1 (stereo not given) | -18% | · | 16% | 21% | -2%
COc1ccc(CCN2C(=O)c3ccccc3C2c2nnnn2-c2c(C)cccc2C)cc1OC (stereo not given) | 12µM* | · | · | · | 23µM*
C/C(=N\OCC(=O)N/N=C/c1ccc(C)cc1O)c1cccs1 | 4.1µM* | 8% | 2.8µM* | 0.5µM* | 4.6µM*
Cc1c(C(=O)NCc2ccccc2)oc2c1-c1[nH]ncc1CC2 | -16% | 6% | · | · | ?
Cc1ccc(CNC(=O)c2[nH]c(C(F)(F)F)nc2-c2ccccc2)cc1 | 21µM* | · | · | · | ?
Nc1cc(-c2ccc(Br)cc2)nc2cc(-c3ccccc3)nn12 | ? | 1% | -6% | 12% | -18%
O=C(Nc1nnc(-c2ccccc2F)s1)c1cccnc1 | -14% | 0% | 18% | -9% | -16%
CN(C)CCOc1ncnc2c1oc1ccccc12 | -10% | 2% | 2% | -13% | 1%
O=C(NNC(=O)c1cnccn1)c1ccc(Cl)cc1 | 15µM* | 9% | 16µM* | 8.9µM* | ?
CCCN1CNc2c(c(=O)[nH]c(=S)n2CCc2ccc(C)cc2)C1 | ? | 0% | · | · | ?
